This is a sample that favours compounds with a hit; in the whole collection about 19% have one here.
HT1080-NT tox: qHTS for induction of synthetic lethality in tumor cells producing 2HG: qHTS for the HT-1080-NT fibrosarcoma cell line | HT-1080-NT fibrosarcoma viability, CellTiter-Glo ATP luminescence, 48 h | actives 1.6% (n = 360,000) | Potency, µM (highest dose often 46.1 µM), without a hit: at the top dose activity, negative = less viability, hits mostly cytotoxic;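 further: NT is the 2HG producing partner of a matched IDH1 knockdown line; 0% = DMSO-treated cells and -100% = media-only wells without cells; nearly all actives have a fitted effect of over 55% in size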
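A 48-hour cytotoxicity screen used HT-1080-NT cells plated 2 hours before compound delivery. ATP-based CellTiter-Glo luminescence measured viability, normalized to DMSO and no-cell controls.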
HT1080 IDH1KD tx: qHTS for induction of synthetic lethality in tumor cells producing 2HG: qHTS for the HT-1080-IDH1KD cell line. HT-1080 IDH1 knockdown viability, ATP luminescence, 48 h. Potency, µM (titrated, usually from 46.1 µM), inactives show at the highest dose activity, negative = toxicity, hits mostly cytotoxic. actives 2% (n = 360,000). AID 686971, 2013;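 further: 0% = DMSO wells and -100% = cell-free medium wells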
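Knockdown cells (IDH1KD HT-1080) received compounds 2 h after plating at 750 cells/well and were kept 48 h at 37 °C in 5% FBS RPMI. A CellTiter-Glo luminescence read gave % activity for curve fitting.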
KB-V1 MDR tox: qHTS assay for MDR1-selective chemotherapeutics: Primary screen using the drug-selected MDR subline cells KB-V1. KB-V1 MDR cells viability, CellTiter-Glo, 72 h. Potency, µM (titrated, usually from 46.1 µM), actives largely listed as cytotoxic. actives 3.4% (n = 400,000). AID 1347076, 2019; further: nearly all actives have a fitted effect of over 60% in size
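qHTS viability screen in drug-selected KB-V1 MDR cells: 72 h compound treatment at 37 degrees C, ATP luminescence end point.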
DT40 TDP1 CPT: qHTS for Inhibitors of human tyrosyl-DNA phosphodiesterase 1 (TDP1): qHTS in cells in presence of CPT; chicken DT40 Tdp1-/-;hTDP1 cells + 20 nM CPT, ATP luminescence, 48 h; actives 12% (n = 420,000); AID 686979, 2013; Potency, µM (doses to about 46.2 µM), without a hit: top-dose activity change, negative = growth inhibition, hits mostly inhibitors; further: nearly all actives have a fitted effect of over 55% in size
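Cell growth measured by CellTiter-Glo luminescence after a minimum 48 h, 37 C compound exposure with 20 nM CPT in Tdp1-knockout DT40 cells stably expressing hTDP1, seeded 400/well; qHTS titration format.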
KB-3-1 tox: qHTS assay for MDR1-selective chemotherapeutics: Primary screen using the parental adenocarcinoma cell KB-3-1. KB-3-1 viability, CellTiter-Glo ATP luminescence, 72 h. Potency, µM (top dose mostly 46.1 µM), actives largely listed as cytotoxic. actives 1.4% (n = 400,000). AID 1347075, 2019; further: nearly all actives have a fitted effect of over 60% in size
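Here the drug-naive KB-3-1 line serves as comparator for MDR sub-line selectivity; cells received compound titrations, 72 h at 37 °C, then CellTiter-Glo readout.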
TDP1 cell noCPT: qHTS for Inhibitors of human tyrosyl-DNA phosphodiesterase 1 (TDP1): qHTS in cells in absence of CPT; DT40 Tdp1-/- hTDP1 cells, no CPT, ATP luminescence, 48 h; Potency, µM (highest dose often 46.2 µM), inactives show top-dose activity change, negative = growth inhibition, usual class: inhibitors; actives 15% (n = 420,000); further: nearly all actives have a fitted effect of over 55% in size
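No-CPT arm: Tdp1-/-;hTDP1 DT40 cells (400/well) plus compounds, incubated ≥48 hr at 37 °C. Readout CellTiter-Glo luminescence.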
Active calls of the source: *; i = inactive; ? = inconclusive; . = no result given. The call rests on the fitted dose curve; in most records, active means well fitted curve in the direction sought with a large enough effect; inconclusive means small, poorly fitted or top-dose-only effect, or another doubt; inactive means no such curve, though single readings can be large; an effect the other way counts as inactive or inconclusive. Unless noted, on the % scale 0 is the no-effect control and ±100 the full control effect; potency means the concentration at half of the fitted maximal effect.

SMILES	HT1080-NT tox	HT1080 IDH1KD tx	KB-V1 MDR tox	DT40 TDP1 CPT	KB-3-1 tox	TDP1 cell noCPT
Cc1ccccc1OCC(=O)N/N=C/c1cccc2cccnc12	-14%	?	?	?	i	21µM*
Cc1cccc(N2CCN(C(=O)CCCn3c(=O)[nH]c4ccsc4c3=O)CC2C)c1 (stereo not drawn)	-9%	1%	?	-14%	i	26µM*
Cc1cccc(C(=O)NCC(c2ccco2)N2CCc3ccccc32)c1 (stereo not drawn)	-15%	-8%	i	?	i	15µM*
Cc1cccc(C)c1OCC(O)CN1CCN(c2ccccc2)CC1 (stereo not drawn)	-8%	-21%	i	?	i	?
COCOCCn1cc(CN2CCS(=O)(=O)N(Cc3ccc(-c4ccc(Cl)cc4)cc3)C(C(C)C)C2=O)nn1 (stereo not drawn)	-13%	-1%	i	18µM*	i	21µM*
CC(C)C(=O)N1CCC1(C)C(=O)Nc1ccc(-n2cccc2)cc1 (stereo not drawn)	5%	-1%	i	?	i	?
CC(=O)N1CCN(C(=O)c2ccc(Cl)c(S(=O)(=O)N3CC(C)OC(C)C3)c2)CC1 (stereo not drawn)	-2%	-1%	i	-1%	i	9%
Cc1cccc(-c2noc(CCC(=O)NC3CCCCC3)n2)c1	13%	-1%	i	?	i	-27%
COc1ccc(CNC(=O)CN2C(=O)COc3ccccc32)c(OC)c1	.	.	.	-4%	.	-24%
CC(=O)Nc1cccc(-c2ccnc3c2CC(C(=O)Nc2ccc4c(c2)OCO4)O3)c1 (stereo not drawn)	?	2.3µM*	i	2.9µM*	5.2µM*	4.6µM*
CCc1ccc(NC(=O)CSc2nnc(-c3ccccc3)n2C)cc1	.	.	i	16µM*	?	-2%
c1ccc2c(-c3cnc4cccnn34)cncc2c1	18%	18%	i	?	i	-28%
Cc1ccc(-c2c(C(=O)N3CCN(c4cccc(C)c4)C(C)C3)oc(=O)c3ccccc23)cc1 (stereo not drawn)	.	.	?	15µM*	?	?
O=C(NCCCN1CCN(c2ccc(F)cc2)CC1)Nc1ccc(Cl)cc1	.	.	i	21µM*	i	18µM*
COc1cccc(N2CC(NC(=O)c3cc(Cl)ccc3OC)CC2=O)c1 (stereo not drawn)	.	.	.	?	.	16µM*
COc1ccc(-c2noc(-c3ccc(NC4CCCC4)c([N+](=O)[O-])c3)n2)cc1	.	.	i	-1%	i	-14%
CC(C)c1ccccc1NC(=O)Nc1nc(C(N)Cc2ccc(C(F)(F)F)cc2)cs1 (stereo not drawn)	5.8µM*	?	?	13µM*	?	23µM*
COc1ccccc1C(=O)Nc1ccc(-c2nnn(CC(=O)NCc3ccco3)n2)cc1	4%	-2%	i	-11%	i	15%
COc1ccc2sc(-c3ccccc3OC)c(C#Cc3cncn3C)c2c1	?	?	i	?	i	?
CCCNC(=O)C1CCN(S(=O)(=O)c2ccc(-c3nn[nH]n3)cc2)CC1	1%	-5%	i	12µM*	i	0.01µM*
CS(=O)c1nc(-c2ccc(Br)cc2)cc(-c2ccccc2)c1C#N (stereo not drawn)	5.6µM*	3.5µM*	?	1.8µM*	?	2.6µM*
CCN(CC)CCNC(=O)c1cn(-c2ccccc2)nc1-c1cccs1	-22%	-17%	i	-15%	i	-18%

Bioassay records as filed in PubChem BioAssay.
